Assay results taken from ChEMBL document CHEMBL4513216, “Probing the Open Global Health Chemical Diversity Library for Multistage-Active Starting Points for Next-Generation Antimalarials” (ACS Infect Dis, 2020).
The whole screen tested about 69,000 compounds, of which about 8,600 (12%) showed an effect of 50% or more. What follows is part of a selection rich in strong results, with near analogues and random picks from the rest.

The molecules below were run on Plasmodium berghei (assay: Screen against P. berghei liver stage (PbLuc), transformed with Luciferase, at 10uM). Conditions: tested at 10 uM.
Type: functional, HepG2

Q: How did the INHIBITION turn out when CN1CCc2[nH]nc(C(=O)N3CCCC4(CC3)CNC(=O)O4)c2C1 (centres undefined) was run?
A: Its INHIBITION is 46.1%.

Q: How did the INHIBITION turn out when CC(C)N(CC(=O)Nc1ccc(Br)cc1Cl)Cc1cccnc1 was run?
A: The INHIBITION was 73.2%.

Q: CCN1Cc2c(C(=O)NC(C)C(C)C)ncn2-c2ccccc2S1(=O)=O (centres undefined) was tested. Which INHIBITION did it give?
A: The INHIBITION was 29.9%.

Q: OC1(CNc2cccc(F)c2)CCNCC1 was tested. Which INHIBITION did it give?
A: Its INHIBITION is 28.5%.

Q: With CNC(=O)c1cc2c(s1)CCN(C(=O)CCC1CCCN(C)C1)C2 (centres undefined) as the molecule, how does the INHIBITION read?
A: The INHIBITION was 42.6%.

Q: How did the INHIBITION turn out when Cc1noc2ncc(C(=O)NCC3CCCO3)cc12 (centres undefined) was run?
A: The INHIBITION was -17.45%.

Q: CC(C)Cc1ccc(S(=O)(=O)NCCCN2CCNC(=O)C2)cc1 was tested. Which INHIBITION did it give?
A: Its INHIBITION is -20.3%.

Q: With Cn1nc(C(=O)N2CCOCC2)c2c1CN(CC1CCC1)C2 as the molecule, how does the INHIBITION read?
A: Its INHIBITION is 53%.

Q: Cc1nn(C)c(NC(=O)C2SCCc3ccccc32)c1C (centres undefined) was tested. Which INHIBITION did it give?
A: The INHIBITION was 74%.

Q: CC(C)c1nnc(C2CCN(CC(=O)Nc3cccnc3)CC2)o1 was tested. Which INHIBITION did it give?
A: The INHIBITION was -39.2%.

Q: How did the INHIBITION turn out when O=C(NCC1CCOC1)c1ccc(-c2ccccc2)[nH]c1=O (centres undefined) was run?
A: The INHIBITION was -26.6%.

Q: For CNc1cc(C)nc(NC2CCCN(C3Cc4ccccc4C3)C2)n1 (centres undefined), which INHIBITION is on record?
A: The INHIBITION was 79.4%.

Q: Which INHIBITION does the source give for O=S(=O)(C1CC1)N1CCC2(CC1)CC(Oc1cccnc1)CO2 (centres undefined) here?
A: Its INHIBITION is 26.7%.

Q: With Cn1ccnc1CN1CCN2C[C@H](Oc3cccc(F)c3)C[C@H]2C1 as the molecule, how does the INHIBITION read?
A: Its INHIBITION is 38.5%.

Q: With Cc1ccc(S(=O)(=O)N[C@H](CO)C(C)C)cc1N(C)C as the molecule, how does the INHIBITION read?
A: The INHIBITION was 6.94%.

Q: COc1ccc(OCC(=O)NS(=O)(=O)c2ccc(Cl)s2)cc1 was tested. Which INHIBITION did it give?
A: The INHIBITION was 17.7%.

Q: For COC(=O)C(c1cc(F)ccc1F)N(C)C(=O)c1ccccn1 (centres undefined), which INHIBITION is on record?
A: The INHIBITION was 36.1%.

Q: Which INHIBITION does the source give for Cc1nnc2n1CC(CNc1ncnc3ccccc13)CC2 (centres undefined) here?
A: Its INHIBITION is 22%.

Q: With CC1CN(CC(=O)Nc2ccncc2)CCN1Cc1nccn1C (centres undefined) as the molecule, how does the INHIBITION read?
A: The INHIBITION was 8.9%.

Q: Cc1ccc(CNC(=O)c2nc3c(n2C)CCN(c2ncccn2)C3)o1 was tested. Which INHIBITION did it give?
A: The INHIBITION was 48.4%.

Q: Cn1ccnc1-c1ccc(NC[C@H]2CCc3ccccc3O2)nn1 was tested. Which INHIBITION did it give?
A: Its INHIBITION is 60%.

Q: With Cc1nc2ccccc2n1Cc1cc(C(=O)N2C[C@@H](C)O[C@@H](C)C2)no1 as the molecule, how does the INHIBITION read?
A: Its INHIBITION is 74%.

Q: Which INHIBITION does the source give for Cc1cnn(CC(C)NCc2nc(-c3ccccn3)no2)c1 (centres undefined) here?
A: Its INHIBITION is 56.1%.

Q: Which INHIBITION does the source give for COc1cc(CNc2cc(-c3ccoc3C)nn2CCO)ccc1F here?
A: The INHIBITION was 38.3%.

Q: With Cc1cnn(CC2CN(C=C3NN=C(c4occc4C)O3)CCO2)c1 (centres undefined) as the molecule, how does the INHIBITION read?
A: The INHIBITION was 13.3%.

Q: With CC(C)(C)SCC(=O)NC(C)(C(N)=O)c1cccc(Cl)c1 (centres undefined) as the molecule, how does the INHIBITION read?
A: Its INHIBITION is -19.5%.

Q: How did the INHIBITION turn out when O=C(CC1CCN(CCc2ccccc2)CC1)N1CCCOCC1 was run?
A: Its INHIBITION is 33.2%.

Q: How did the INHIBITION turn out when Cc1cc(C(=O)N2CCCN(Cc3cnn(C)c3)CC2)no1 was run?
A: The INHIBITION was 27.335%.

Q: Which INHIBITION does the source give for CCn1cc(S(=O)(=O)Nc2nc3c(s2)CC(C)CC3)cn1 (centres undefined) here?
A: The INHIBITION was 11.7%.

Q: CCOc1ccc(Cl)cc1CCNC(=O)Cn1ccccc1=O was tested. Which INHIBITION did it give?
A: Its INHIBITION is -47%.

Q: How did the INHIBITION turn out when O=C(NC1CC1)c1cc(C2CC2)nc2onc(C3CCNCC3)c12 was run?
A: The INHIBITION was 24.2%.

Q: Which INHIBITION does the source give for Cc1cnn(C2CN(CC(O)c3ccc(F)cc3)C2)c1 (centres undefined) here?
A: Its INHIBITION is -30.1%.

Q: With CN1CCN(c2nccc(-c3cncnc3C3CCCCC3)n2)CC1 as the molecule, how does the INHIBITION read?
A: The INHIBITION was 23.4%.

Q: For CCOCCOc1ccc(S(=O)(=O)N2CCc3c(nc[nH]c3=O)C2)cc1, which INHIBITION is on record?
A: The INHIBITION was 5.05%.

Q: O=C(CN1CCCC1Cn1cncn1)NCCOc1ccccc1 (centres undefined) was tested. Which INHIBITION did it give?
A: The INHIBITION was 36.1%.

Q: For COc1ccccc1CN(C)c1nc2c(cnn2C)c(=O)[nH]1, which INHIBITION is on record?
A: The INHIBITION was 27.9%.

Q: For COc1ccccc1-n1cc(C(=O)NCCn2nc(C)nc2C)cn1, which INHIBITION is on record?
A: Its INHIBITION is 32.8%.

Q: How did the INHIBITION turn out when CN1CCN(c2cc(CNC(=O)c3ccc(Cl)o3)ccn2)CC1 was run?
A: The INHIBITION was 38.45%.

Q: CCc1ccc(S(=O)(=O)Nc2ccncc2)s1 was tested. Which INHIBITION did it give?
A: The INHIBITION was -6.4%.

Q: Which INHIBITION does the source give for Cc1ccc(Cc2cnc(NC(=O)C3CNC(=O)N3)s2)cc1F (centres undefined) here?
A: Its INHIBITION is 55.5%.

Q: For O=C(c1[nH]nc(C2CC2)c1Cl)N1CCCC1, which INHIBITION is on record?
A: Its INHIBITION is -46.7%.

Q: For CN(Cc1ccc(N2CCCCC2)cc1)Cc1noc(C(C)(C)C)n1, which INHIBITION is on record?
A: Its INHIBITION is 78.5%.

Q: With COCC(=O)N1CCc2cccc(S(=O)(=O)N3CCOCC3)c2C1 as the molecule, how does the INHIBITION read?
A: Its INHIBITION is 33.9%.

Q: With CN1CCC(Cc2nc(-c3cnccn3)n(Cc3ccccc3)n2)CC1 as the molecule, how does the INHIBITION read?
A: Its INHIBITION is -14.3%.

Q: Which INHIBITION does the source give for CCN(Cc1nc(C)no1)C(=O)C1CC(=O)N(Cc2ccccn2)C1 (centres undefined) here?
A: The INHIBITION was -14.1%.

Q: With Cn1cc(CN2CCO[C@@H]3CN(C4CCCC4)C[C@@H]3C2)cn1 as the molecule, how does the INHIBITION read?
A: The INHIBITION was 41.2%.

Q: Cc1ccc(CN2CCC3(CC(=O)N(c4ccc5c(c4)OCO5)C3)C2)o1 (centres undefined) was tested. Which INHIBITION did it give?
A: The INHIBITION was 69.5%.

Q: CCc1ccsc1C(=O)NCCn1nc2ccccn2c1=O was tested. Which INHIBITION did it give?
A: The INHIBITION was 14.4%.

Q: CC(C)NC(=O)[C@@H]1CCO[C@@H]2CCN(c3ncccn3)C[C@@H]21 was tested. Which INHIBITION did it give?
A: The INHIBITION was 2.41%.

Q: How did the INHIBITION turn out when O=C(c1cnnn1-c1ccccc1)N1CCCC(c2ccn[nH]2)C1 (centres undefined) was run?
A: The INHIBITION was 12.9%.

Q: With CC(=O)N1CC2(CCN(Cc3ccc(Cl)cc3)C2)Cc2ccccc21 (centres undefined) as the molecule, how does the INHIBITION read?
A: The INHIBITION was 57.3%.

Q: How did the INHIBITION turn out when CC(=O)N(Cc1noc(C)n1)C1CCN(Cc2ccccn2)C1 (centres undefined) was run?
A: Its INHIBITION is -39.7%.

Q: Cn1ccnc(Sc2cccc(C#N)c2)c1=O was tested. Which INHIBITION did it give?
A: The INHIBITION was 15%.

Q: How did the INHIBITION turn out when O=C(c1ccc(-c2ccsc2)nc1)N1CCCN(C2CCCCC2)CC1 was run?
A: The INHIBITION was 14.4%.
